# In ChEMBL document CHEMBL4513146, “CO-ADD screening of Karazin Kharkiv National University (Ukraine) compounds”:
# Measured potencies and affinities stand elsewhere.
# Experiments:
# [1] = tested on: Staphylococcus aureus; details: Concentration 32 ug.mL-1;; ASSAY_TEST Inhibition of Bacterial Growth; detection method Absorption (OD600); MEDIA CAMHB; plate type 384well; NBS; CORNING #3640; time 18 hr
# [2] = tested on: Escherichia coli; details: Concentration 32 ug.mL-1;; ASSAY_TEST Inhibition of Bacterial Growth; detection method Absorption (OD600); MEDIA CAMHB; plate type 384well; NBS; CORNING #3640; time 18 hr
smiles,measurement,setting,value
COc1ccc(CNC(=O)CCc2nnc3c(N4CCCCC4)nc4ccccc4n23)cc1OC,Inhibition,[1],16.6%
same,Inhibition,[2],2.89%
Cc1ccc(NC(=O)Cn2nc3c4cc(-c5ccc(Cl)cc5)nn4ccn3c2=O)cc1F,Inhibition,[1],11.6%
same,Inhibition,[2],6.51%
COCCCNC(=O)CSc1nnc2c(=O)n(Cc3ccc(F)cc3)ccn12,Inhibition,[1],10.54%
same,Inhibition,[2],-1.15%
Cc1ccc(CN(c2ccc(C(C)C)cc2)S(=O)(=O)c2cccn3cnnc23)cc1,Inhibition,[1],21.94%
same,Inhibition,[2],4.59%
O=C(Cn1nc2ccc(C(=O)NCc3ccccc3)cn2c1=O)Nc1ccc(Br)cc1,Inhibition,[1],3.47%
same,Inhibition,[2],-7.68%
CC(C)c1nnc2c(SCC(=O)Nc3ccc(C#N)cc3)nc3ccccc3n12,Inhibition,[1],2.21%
same,Inhibition,[2],1.03%
Cc1oc(-c2ccccc2)nc1CSc1nc2ccccc2n2c(C)nnc12,Inhibition,[1],4.04%
same,Inhibition,[2],4.8%
CC(C)(C)S(=O)(=O)c1ccc2nn(CC(=O)Nc3ccc(Br)cc3)c(=O)n2n1,Inhibition,[1],3.67%
same,Inhibition,[2],-5.05%
Cc1cccc(NC(=O)c2ccc3nnc(SCC(=O)Nc4ccc(Br)cc4)n3c2)c1,Inhibition,[1],11.58%
same,Inhibition,[2],0.25%
O=C(Cn1nc2ccc(Sc3cccc(F)c3)nn2c1=O)Nc1cccc(C(F)(F)F)c1,Inhibition,[1],5.63%
same,Inhibition,[2],-8.75%
CCOc1ccc(-n2ccn3c(SCc4cccc(C(F)(F)F)c4)nnc3c2=O)cc1,Inhibition,[1],18.58%
same,Inhibition,[2],1.02%
O=C(Cn1nc2nc(Nc3ccc(F)cc3)ccn2c1=O)Nc1cc(F)ccc1F,Inhibition,[1],11.9%
same,Inhibition,[2],-2.67%
COc1cccc(-c2noc(Cn3nc4ccc(-c5ccc(C)c(C)c5)nn4c3=O)n2)c1OC,Inhibition,[1],6.16%
same,Inhibition,[2],-3.11%
CCc1cccc(NC(=O)CSc2nnc3c(=O)n(-c4ccccc4)ccn23)c1,Inhibition,[1],0.07%
same,Inhibition,[2],-11.7%
COc1ccccc1-n1ccn2c(SCc3ccccc3C)nnc2c1=O,Inhibition,[1],16.46%
same,Inhibition,[2],-2.58%
COc1ccc(NC(=O)Cn2nc3cc(C)nc(Nc4ccc(F)c(C)c4)n3c2=O)cc1,Inhibition,[1],-1.45%
same,Inhibition,[2],-6.2%
CC(=O)c1ccc(NC(=O)Cn2nc3c(SC4CCCCC4)nccn3c2=O)cc1,Inhibition,[1],3.51%
same,Inhibition,[2],-2.6%
Cc1ccc(-c2ccc3nn(Cc4nc(-c5ccc(Cl)cc5)no4)c(=O)n3n2)cc1,Inhibition,[1],5.13%
same,Inhibition,[2],0.55%
O=C(CSc1nnc2c3cc(-c4ccccc4)nn3ccn12)Nc1cccc(Br)c1,Inhibition,[1],9.78%
same,Inhibition,[2],2.01%
CC(=O)c1ccc(NC(=O)Cn2nc3ccc(-c4ccc(C)c(C)c4)nn3c2=O)cc1,Inhibition,[1],9.12%
same,Inhibition,[2],-4.24%
Cc1nnc2ccc(S(=O)(=O)N(Cc3ccccc3)c3ccc(F)cc3)cn12,Inhibition,[1],-4.97%
same,Inhibition,[2],-1.95%
O=C(Cn1nc2c(Oc3ccccc3)nccn2c1=O)Nc1ccccc1C(F)(F)F,Inhibition,[1],2.85%
same,Inhibition,[2],-0.6%
COc1ccc(C)cc1NC(=O)Cn1nc2ccc(SC(C)(C)C)nn2c1=O,Inhibition,[1],2.65%
same,Inhibition,[2],-6.39%
CCc1ccccc1Sc1nccn2c(=O)n(CC(=O)Nc3ccc(C)cc3C)nc12,Inhibition,[1],10.48%
same,Inhibition,[2],-10.9%
Cc1nnc2c(SCC(=O)Nc3ccc(F)cc3F)nc3ccccc3n12,Inhibition,[1],11.73%
same,Inhibition,[2],2.93%
COc1ccc(-c2cc3c4nn(CC(=O)Nc5cc(OC)ccc5OC)c(=O)n4ccn3n2)cc1,Inhibition,[1],5.8%
same,Inhibition,[2],4.02%
CCc1ccc(N(Cc2cccc(F)c2)S(=O)(=O)c2cccn3c(C)nnc23)cc1,Inhibition,[1],10.02%
same,Inhibition,[2],-2.48%
COc1ccc(NC(=O)CSc2nc3ccccc3n3c(C(C)C)nnc23)c(OC)c1,Inhibition,[1],1.68%
same,Inhibition,[2],-5.84%
Cc1ccc(C)c(NC(=O)Cn2nc3c(N4CCCC(C)C4)nccn3c2=O)c1 (centres undefined),Inhibition,[1],-2.35%
same,Inhibition,[2],-6.19%
COc1ccccc1-n1ccn2c(SCC(=O)Nc3ccc4c(c3)OCCO4)nnc2c1=O,Inhibition,[1],18.21%
same,Inhibition,[2],-1.11%
O=S(=O)(c1ccc2nncn2c1)N(Cc1cccc(F)c1)c1ccc(F)c(F)c1,Inhibition,[1],3.37%
same,Inhibition,[2],-6.8%
Cc1[nH]c2ccccc2c1C(=O)CSc1nnc2c(=O)n(-c3ccccc3)ccn12,Inhibition,[1],16.56%
same,Inhibition,[2],-0.61%
COC(=O)c1ccccc1NC(=O)Cn1nc2c3cc(-c4ccc(Cl)cc4)nn3ccn2c1=O,Inhibition,[1],10.87%
same,Inhibition,[2],6.58%
CCCCn1c(=O)c2sccc2n2c(=O)n(CC(=O)NC(C)CC)nc12 (centres undefined),Inhibition,[1],-5.96%
same,Inhibition,[2],-9.68%
Cc1ccc(-c2ccc3nn(Cc4cccc(F)c4)c(=O)n3n2)cc1C,Inhibition,[1],7.67%
same,Inhibition,[2],1.83%
O=C(CCc1nnc2c(N3CCCCC3)nc3ccccc3n12)NCc1ccc(F)cc1,Inhibition,[1],1.77%
same,Inhibition,[2],-4.75%
Cc1cccc(NC(=O)CSc2nnc3ccc(C(=O)Nc4cccc(F)c4)cn23)c1C,Inhibition,[1],10.8%
same,Inhibition,[2],-1.92%
O=S(=O)(c1ccc2nncn2c1)N(Cc1ccccc1F)c1ccc2c(c1)OCCO2,Inhibition,[1],5.05%
same,Inhibition,[2],-6.13%
COC(=O)c1ccc(NC(=O)Cn2c(=O)c3nnc(C(C)C)n3c3ccccc32)cc1,Inhibition,[1],8.86%
same,Inhibition,[2],0.09%
COc1ccccc1-n1ccn2c(SCC(=O)Nc3ccc(C)c(F)c3)nnc2c1=O,Inhibition,[1],12%
same,Inhibition,[2],-1.35%
Cc1ccc(Oc2nccn3c(=O)n(CC(=O)Nc4cc(F)ccc4F)nc23)cc1,Inhibition,[1],15.96%
same,Inhibition,[2],-1.03%
CCc1ccc(N(Cc2ccc(OC)cc2)S(=O)(=O)c2cccn3c(C)nnc23)cc1,Inhibition,[1],5.17%
same,Inhibition,[2],-2.97%
